{"source": "PubChem BioAssay", "note": "“And” between values parts separate entries of the source, which are not always exact repeats. Equal values may be shown once. A number with no mark means an inactive call. The rule behind the calls is not given here."}
{"test_system": "Aerobactin synthetase IucA (Klebsiella pneumoniae hvKP1)", "assay": "Biochemical IucA enzyme inhibition primary screen of the Spectrum library (AID 1346200);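 note: 100% = wells without compound and 0% = wells lacking enzyme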", "conditions": "malachite green pyrophosphate, A620, at 8 µM, hits give low values"}
{"compound": "Oc1cc(O)c2c(c1)O[C@H](c1ccc(O)c(O)c1)[C@H](O)C2", "activity remaining": "99.8%"}
{"compound": "CC(=O)S[C@@H]1CC2=CC(=O)CC[C@]2(C)[C@H]2CC[C@@]3(C)[C@@H](CC[C@@]34CCC(=O)O4)C12", "note": "(stereo not given in full)", "activity remaining": "106%"}
{"compound": "O=C(O)c1ccccc1", "activity remaining": "115%"}
{"compound": "CC(=O)Oc1c2c(c3c(c1CC=C(C)C)O[C@]14C(=C[C@@H]5CC1C(C)(C)OC4(C/C=C(\\C)C(=O)O)C5=O)C3=O)OC(C)(CCC=C(C)C)C=C2", "note": "(stereo not given in full)", "activity remaining": "112%"}
{"compound": "COc1cccc(OC)c1C(=O)N[C@@H]1C(=O)N2[C@@H]1SC(C)(C)[C@@H]2C(=O)O", "activity remaining": "85.9%"}
{"compound": "COc1ccc(-c2cc(=O)c3c(OC)c(OC)c(OC)c(OC)c3o2)cc1", "activity remaining": "121%"}
{"compound": "OCCN1C[C@@H](O)[C@@H](O)C(O)C1CO", "note": "(stereo not given in full)", "activity remaining": "114%"}
{"compound": "Cc1cc(NC(=O)C2=C(O)c3ccccc3S(=O)(=O)N2C)no1", "activity remaining": "94.1%"}
{"compound": "O=C1C(O)=C(O)C(=O)C(O)=C1O", "activity remaining": "125%"}
{"compound": "COc1ccc2oc3ccccc3c(=O)c2c1", "activity remaining": "106%"}
{"compound": "COc1cc(C(=O)NCc2ccc(OCCN(C)C)cc2)cc(OC)c1OC", "activity remaining": "114%"}
{"compound": "CC(C)c1c(O)c(-c2cc3c(c(C(C)C)c2O)CCC2C(C)(C)CCC[C@]32C)cc2c1CCC1C(C)(C)CCC[C@]21C", "note": "(stereo not given in full)", "activity remaining": "102%"}
{"compound": "CC(C)=CC1C(CO)C1(C)C", "note": "(stereo not given)", "activity remaining": "86.3%"}
{"compound": "CC(C)[C@@H]1CC[C@@H](C)CC1=O", "activity remaining": "120%"}
{"compound": "O=c1c(O)c(-c2ccc(O)c(O)c2)oc2c(O[C@@H]3O[C@H](CO)[C@H](O)[C@@H](O)[C@H]3O)c(O)cc(O)c12", "activity remaining": "96.1%"}
{"compound": "CN(C)CCN(Cc1ccccc1)c1ccccn1", "activity remaining": "109%"}
{"compound": "CC(CCC(=O)O)[C@H]1CCC2C3CC[C@@H]4C[C@H](O)CC[C@]4(C)C3C[C@H](O)[C@@]21C", "note": "(stereo not given in full)", "activity remaining": "116%"}
{"compound": "CC1=C(C(=O)O)N2C(=O)[C@@H](NC(=O)[C@H](N)C3=CCC=CC3)C2SC1", "note": "(stereo not given in full)", "activity remaining": "103%"}
{"compound": "CC1=NN(c2ccccc2)C(=O)C1", "activity remaining": "120%"}
{"compound": "O=C(Nc1ccccc1)Nc1ccccc1", "activity remaining": "103%"}
{"compound": "CN(C)CCc1c[nH]c2ccc(Cn3cncn3)cc12", "activity remaining": "102%"}
{"compound": "CC(=O)O[C@@H]1C=C[C@@]2(C)C(C[C@@H](OC(C)=O)[C@@]3(C)C4=CC(=O)O[C@@H](c5ccoc5)[C@]4(C)CCC23)C1(C)C", "note": "(stereo not given in full)", "activity remaining": "82.6%"}
{"compound": "COc1ccc(-c2cc(=O)c3c(OC(C)=O)cc(OC(C)=O)cc3o2)cc1", "activity remaining": "108%"}
{"compound": "CN(C/C=C/C#CC(C)(C)C)Cc1cccc2ccccc12", "activity remaining": "114%"}
{"compound": "C=C1C2CC[C@@]3(C)[C@H](c4ccoc4)OC(=O)C[C@]13O[C@H]1C[C@H](OC(C)=O)C(C)(C)[C@H](CC(=O)OC)[C@@]21C", "activity remaining": "98.7%"}
{"compound": "COC(=O)c1c(Cl)c(Cl)c(C(=O)OC)c(Cl)c1Cl", "activity remaining": "110%"}
{"compound": "CO[C@@]1(NC(=O)CSCC#N)C(=O)N2C(C(=O)O)=C(CSc3nnnn3C)CSC21", "note": "(stereo not given in full)", "activity remaining": "98.6%"}
{"compound": "CNCc1ccccc1", "activity remaining": "108%"}
{"compound": "C=CCc1ccc(O)c(OC)c1", "activity remaining": "115%"}
{"compound": "CC12OC(=O)CC3C(C)(C)[C@H](O)C=C[C@]3(C)C1CC[C@]1(C)C2=CC(=O)O[C@H]1c1ccoc1", "note": "(stereo not given in full)", "activity remaining": "118%"}
{"compound": "CC(C)NCC(O)c1ccc(O)c(O)c1", "note": "(stereo not given)", "activity remaining": "82.7%"}
{"compound": "COc1cc2c(cc1OC)-c1cc3ccc(OC)c(OC)c3c[n+]1CC2", "activity remaining": "97.8% and 112%"}
{"compound": "COc1cc(OC)c(C(C)=O)c(O)c1C", "activity remaining": "101%"}
{"compound": "CC1(C)S[C@@H]2[C@H](NC(=O)COc3ccccc3)C(=O)N2[C@H]1C(=O)O", "activity remaining": "96.2%"}
{"compound": "COc1ccc(C(=O)CC(=O)O)c2c1C=CC(C)(C)O2", "activity remaining": "108%"}
{"compound": "CC(=O)NS(=O)(=O)c1ccc(N)cc1", "activity remaining": "126%"}
{"compound": "COc1ccc2cc([C@H](C)CO)ccc2c1", "activity remaining": "118%"}
{"compound": "CCOC(=O)[C@H](CCc1ccccc1)N[C@@H](C)C(=O)N1Cc2ccccc2C[C@H]1C(=O)O", "activity remaining": "95.9%"}
{"compound": "C[C@@H]1CC[C@]2(C(=O)O)CC[C@]3(C)C(=CCC4[C@@]5(C)CC[C@H](O)C(C)(C)C5CC[C@]43C)C2[C@H]1C", "note": "(stereo not given in full)", "activity remaining": "128%"}
{"compound": "CCCSc1ccc2nc(NC(=O)OC)[nH]c2c1", "activity remaining": "111%"}
